The values below come from publication PMC5540273 (PLoS ONE, 2017).
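Also: kd values determined as follow-up on hits from a single-replicate KINOMEscan panel screen.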

The subject of one assay is EGFR.
Compound `Cn1cncc1-c1ccc2ncnc(Nc3ccc(OCc4ccccc4)cc3)c2c1` [GW320571] yielded a Kd of 49 nM. This lies in the double-digit nanomolar range.

Regarding `Cl.NC(=O)c1cccc(Nc2nccc(Nc3ccc(Oc4cccc(Cl)c4)c(Cl)c3)n2)c1` [GW659008], the Kd stood at 120 nM. This Kd is about 2.4-fold higher than that of the compound before.

As to `Cl.O=C(Nc1cccc(-c2nn3ncccc3c2-c2ccnc(Nc3cccnc3)n2)c1)c1c(F)cccc1F` [GSK312879], the affinity, expressed as Kd, was 38 nM.

The test system of the next assay is T1, ERK4.
T1 construct: gene MAPK4
For `Cc1cccc(-c2nc(C)cc(Nc3ccncc3)n2)n1` [GSK257997], the dissociation constant (Kd) is over 10000 nM.

In the case of `CS(=O)(=O)c1ccc(-c2nc3n(c2-c2ccncc2)CCC3)cc1` [SKF-105942], the dissociation constant Kd was over 10000 nM.

As for `O=C(Nc1n[nH]c2nc(-c3nccs3)c(Br)cc12)C1CCCC1` [SB-742609], the equilibrium dissociation constant (Kd) was over 10000 nM.

In a further assay the test system is FLT3.
Consider `Cc1ccc(NC(=O)Nc2cc(C(C)(C)C)nn2-c2ccccc2)cc1` [GSK1014915], for which the equilibrium dissociation constant (Kd) was determined as 26 nM.

`O=C(Nc1n[nH]c2nc(-c3nccs3)c(Br)cc12)C1CC1` [SB-742251]: the dissociation constant Kd stood at 190 nM.

In the case of `Cn1ccc2ncnc(Oc3ccc(NC(=O)Nc4ccccc4)cc3)c21`, the dissociation constant Kd came to 33 nM.

In the next assay the test system is GAK.
In turn, `Fc1cc(Cl)ccc1Nc1ccnc2cc(I)ccc12` [GW551191] returned a Kd of 340 nM.

With `CSc1nn2c(=O)cc(N3CCOCC3)nc2n1Cc1cccc(C(F)(F)F)c1C` [GSK2363608], the equilibrium dissociation constant (Kd) is over 10000 nM.

`Cc1ccc(-c2cc(-c3c[nH]nc3-c3ccccn3)ccn2)cc1` [GW684088]: binding was characterised by a dissociation constant (Kd) of 110 nM.

The subject of the next assay is GSK3A.
On to `O=C(Nc1n[nH]c2nc(-c3nccs3)c(Br)cc12)C1CC1` [SB-742251], for which the affinity, expressed as Kd, was 290 nM.

Consider `O=C(Nc1n[nH]c2nc(-c3nccs3)c(Br)cc12)C1CCCC1` [SB-742609], for which the dissociation constant Kd stood at 61 nM.

`Cc1nnc(-c2ccc3occ(-c4ccc(S(C)=O)cc4)c3c2)[nH]1` (stereo not drawn) returned a Kd of 190 nM.

As usually defined, the Kd is the constant that tells how readily two partners part at equilibrium. A high value points to weaker binding.
